# Inconclusive results are not listed. The source made the active and inactive calls. Unless noted, calls follow the shape of the full dose curve.
# Key:
# [1] = biological target: Bile acid receptor (Homo sapiens) (UniProt Q96RI1); assay: qHTS assay for small molecule antagonists of farnesoid X receptor signaling (AID 588526); also: % is scaled to controls: 0 for no effect and ±100 for the full control effect
# How it was run: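 Antagonist mode: titrated compounds tested against chenodeoxycholic acid stimulation (normalized to 50 uM CDCA and DMSO) in GeneBLAzer HEK293T cells for 16 h. Beta-lactamase read by CCF4 fluorescence; IC50 from Hill fits.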
# [2] = biological target: Bile acid receptor (Homo sapiens) (UniProt Q96RI1); assay: qHTS assay for small molecule agonists of farnesoid X receptor signaling (AID 588527); conditions: HEK293T FXR-UAS-bla, beta-lactamase ratio, 16 h; activation: stronger effect = higher value;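 also: series mostly up to about 77 µM; 0% = vehicle basal and 100% = reference agonist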
# How it was run: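 FXR-UAS-bla HEK293T, 10% dialyzed FBS; cpds up to 92 uM titration, 16 h 37 C; CCF4 dye 2 h RT; fluorescence. Normalized to chenodeoxycholic acid 100 uM (100%) and DMSO (0%); Hill fit gives EC50, efficacy.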
# [3] = biological target: Glucocorticoid receptor (Homo sapiens) (UniProt P04150); assay: qHTS assay for small molecule agonists of glucocorticoid receptor signaling (AID 588532; active = well fitted curve in the direction sought with a large enough effect in the signal ratio, with a control signal flat; the % refers to the signal ratio;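 also: 100% = dexamethasone at 0.1 µM and 0% = DMSO only wells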); conditions: HeLa MMTV-bla, beta-lactamase ratio, agonist, 18 h; activation: stronger effect = higher value, percent of dexamethasone control, DMSO zero
# How it was run: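 HeLa GRE-bla reporter cells; 18 h compound exposure at 37 C; 2 h CCF4 loading at room temperature; fluorescence at 460 and 530 nm; EC50 by Hill equation.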
# [4] = biological target: Glucocorticoid receptor (Homo sapiens) (UniProt P04150); assay: qHTS assay for small molecule antagonists of glucocorticoid receptor signaling (AID 588533; active = well fitted inhibition curve with a large enough effect in the signal ratio, with a control signal flat, not every such curve was filed as active; the % refers to the signal ratio; also: % is scaled to controls: 0 for no effect and ±100 for the full control effect)
# How it was run: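 Antagonist-mode qHTS: compound titrations added to GRE-bla HeLa cells, then dexamethasone 2 nM final; 18 h, 37 C. CCF4 FRET fluorescence normalized to dexamethasone and DMSO; IC50 from Hill fit.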
# [5] = biological target: Peroxisome proliferator-activated receptor gamma (Homo sapiens) (UniProt P37231); assay: qHTS assay for small molecule agonists of peroxisome proliferator-activated receptor gamma signaling (AID 588536; active = well fitted curve in the direction sought with a large enough effect in the signal ratio, with a control signal flat, not every such curve was filed as active; the % refers to the signal ratio;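 also: 0% = DMSO basal wells and 100% = rosiglitazone at 2 µM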)
# How it was run: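 PPAR-gamma-UAS-bla HEK293 cells in medium with 1% charcoal/dextran-treated FBS were exposed to compounds for 16 h at 37 C. Beta-lactamase activity was read with CCF4 substrate (405 nm excitation, 460/530 nm emission).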
# [6] = biological target: Peroxisome proliferator-activated receptor gamma (Homo sapiens) (UniProt P37231); assay: qHTS assay for small molecule antagonists of peroxisome proliferator-activated receptor gamma signaling (AID 588537; active = well fitted inhibition curve with a large enough effect in the signal ratio, with a control signal flat, not every such curve was filed as active; the % refers to the signal ratio;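 also: reporter cells co-stimulated with 50 nM rosiglitazone agonist during compound treatment; % of control where 0% means no effect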)
# How it was run: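 PPARγ-UAS-bla HEK293 cells (3000/well) in 1% charcoal/dextran-stripped FBS are treated with compound, then stimulated with 50 nM rosiglitazone for 16 h at 37 °C. Read-out is CCF4 β-lactamase fluorescence after 2 h at RT. IC50 comes from Hill fits normalised to rosiglitazone and DMSO.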
# [7] = biological target: Vitamin D3 receptor (Homo sapiens) (UniProt P11473); assay: qHTS assay for small molecule antagonists of vitamin D receptor signaling (AID 588541);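 also: receptor activated by calcitriol during compound treatment; series mostly up to about 77 µM; % is scaled to controls: 0 for no effect and ±100 for the full control effect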
# How it was run: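 VDR-UAS-bla HEK293T cells in 2% charcoal-stripped FBS were stimulated with 1-alpha,25-dihydroxyvitamin D3 (3 nM final) plus compound for 16 h at 37 C. The beta-lactamase CCF4 readout was normalized to 50 nM agonist and DMSO, and Hill fits gave IC50.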
# [8] = biological target: Vitamin D3 receptor (Homo sapiens) (UniProt P11473); assay: qHTS assay for small molecule agonists of vitamin D receptor signaling (AID 588543);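 also: 0% = DMSO basal and 100% = reference agonist control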
# How it was run: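 β-lactamase reporter, VDR-UAS-bla HEK293T, agonist mode. Cells plated 5 h at 37 °C, compound titration 16 h at 37 °C, CCF4 dye 2 h RT, ratio 460/530 nm. Hill fit → EC50, efficacy vs 50 nM 1α,25-(OH)2D3.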
# [9] = qHTS assay for small molecule agonists of retinoid X receptor alpha signaling (AID 588544); conditions: HEK293T RXRa-UAS-bla, beta-lactamase reporter, 18 h; 530 nm emission;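 as to activation: 0% = DMSO basal wells and 100% = reference agonist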
# [10] = biological target: Retinoic acid receptor RXR-alpha (Homo sapiens) (UniProt P19793); assay: as above
# [11] = biological target: Thyroid hormone receptor beta (Homo sapiens) (UniProt P10828); assay: qHTS assay for small molecule agonists of thyroid hormone receptor beta signaling (AID 588545);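 also: 0% = DMSO only and 100% = 10 nM T3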
# How it was run: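 Efficacy and EC50 values derive from Hill fits of qHTS titration data, normalized to 10 nM T3 and DMSO-only wells. HEK 293 reporter cells were stimulated for 18 hrs at 37 C, with beta-lactamase activity measured by CCF4 fluorescence.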
# [12] = qHTS assay for small molecule antagonists of retinoid X receptor alpha signaling (AID 588546; active = well fitted inhibition curve with a large enough effect in the signal ratio, with a control signal flat, not every such curve was filed as active; the % refers to the signal ratio;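 also: cells stimulated with 9-cis-retinoic acid as agonist; % is scaled to controls: 0 for no effect and ±100 for the full control effect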); conditions: HEK293T RXRa-UAS-bla, beta-lactamase ratio, antagonist mode; measured here: W530 green channel, cytotoxicity proxy
# How it was run: (§1)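 Beta-lactamase reporter inhibition, read as CCF4 fluorescence ratio (ex 405, em 460/530 nm) after 2 h at RT. HEK293T UAS-bla cells, 2500/well, were stimulated with 9-cis-RA at 500 or 100 nM final alongside test compound for 18 h at 37 C.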
# [13] = biological target: Retinoic acid receptor RXR-alpha (Homo sapiens) (UniProt P19793); assay: as above; conditions: HEK293T RXRa-UAS-bla, beta-lactamase ratio, antagonist mode
# How it was run: as §1
# [14] = biological target: Thyroid hormone receptor beta (Homo sapiens) (UniProt P10828); assay: qHTS assay for small molecule antagonists of thyroid hormone receptor beta signaling (AID 588547; active = well fitted inhibition curve with a large enough effect in the signal ratio, with a control signal flat, not every such curve was filed as active; the % refers to the signal ratio); conditions: TR-UAS-bla HEK293, beta-lactamase ratio, antagonist mode, 18 h
# How it was run: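 TR-UAS-bla GripTite HEK293 cells in 2% charcoal/dextran FBS medium; compounds 0.59 nM to 92 uM with T3 at 0.4nM final, 18 h at 37 C. Beta-lactamase read by CCF4 fluorescence (460/530 nm); Hill fits gave IC50 and efficacy.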
# [15] = qHTS assay for small molecule activators of the p53 signaling pathway (AID 651743; active = well fitted activation curve with a large enough effect in the signal ratio, not every such curve was filed as active; the % refers to the signal ratio; also: series mostly up to about 92 µM; % of control where 0% means no effect); conditions: HCT-116 p53RE-bla, beta-lactamase FRET ratio, 16 h; activation: stronger effect = higher value
# How it was run: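 p53RE-bla HCT-116 cells carrying a beta-lactamase reporter under p53 response elements were exposed to compounds for 16 hours at 37 C. Reporter activity read as fluorescence after 2 hours at room temperature with LiveBLAzer B/G FRET substrate.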
# [16] = qHTS assay for small molecule activators of the nuclear factor-kappa B (NF-kB) signaling pathway (AID 651749; active = well fitted activation curve with a large enough effect in the signal ratio; the % refers to the signal ratio; also: series mostly up to about 77 µM; % of control where 0% means no effect); conditions: NF-kB-bla ME-180 cells, beta-lactamase FRET ratio, 16 h; activation: stronger effect = higher value
# How it was run: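 NF-kB-bla ME-180 cells carrying a beta-lactamase reporter under an NF-kB response element, 2,000 cells/well, exposed to compound for 16 hr at 37C; FRET-based beta-lactamase fluorescence read-out of pathway activation.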
# [17] = qHTS assay for environmental chemicals that activate the Aryl hydrocarbon Receptor (AhR) signaling pathway (AID 651777; active = well fitted curve in the direction sought with a large enough effect; an effect the other way counts as inactive or inconclusive; also: % of control where 0% means no effect; nearly all actives have a fitted effect of over 15% in size); conditions: 1A2-DRE human hepatoma cells, luciferase, 24 h; activation: stronger effect = higher value
# How it was run: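 Stable CYP1A2 promoter/DRE-luciferase human hepatoma line treated 24 hr; One-Glo luminescence, 30 min RT.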
# [18] = biological target: Peroxisome proliferator-activated receptor alpha (Homo sapiens) (UniProt Q07869); assay: qHTS assay for small molecule agonists of the peroxisome proliferator-activated receptor alpha (PPARalpha) signaling pathway (AID 651778; active = well fitted curve in the direction sought with a large enough effect; an effect the other way counts as inactive or inconclusive; also: % of control where 0% means no effect); conditions: PathHunter PPARalpha complementation, chemiluminescence, 6 h; max response: stronger effect = higher value
# How it was run: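 Enzyme-fragment complementation assay in which ligand-bound PPARalpha translocates and forms an active enzyme that generates chemiluminescence. Cells were plated overnight, exposed to compound for 6 hr at 37 C, and then given detection reagent for 60 min at room temperature.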
# [19] = qHTS assay for small molecule agonists of the antioxidant response element (ARE) signaling pathway measured by Nrf2-dependant transcriptional activity - cell viability counter screen (AID 720653; active = well fitted curve in the direction sought with a large enough effect in the repeat runs; an effect the other way counts as inactive or inconclusive; also: % is scaled to controls: 0 for no effect and ±100 for the full control effect); conditions: ARE-bla HepG2 viability, CellTiter-Glo ATP luminescence, 16 h; max response: stronger effect = lower value
# How it was run: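 ARE-bla HepG2 cells treated with compounds for 16 h at 37C; this counter screen measures viability as intracellular ATP by CellTiter-Glo luminescence after 30 min at room temperature.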
# [20] = qHTS assay for cell viability of HEK293 cells (AID 743288; active = well fitted curve in the direction sought with a large enough effect; an effect the other way counts as inactive or inconclusive; also: % is scaled to controls: 0 for no effect and ±100 for the full control effect; nearly all actives have a fitted effect of over 50% in size); conditions: ATP luminescence (CellTiter-Glo), 18 h; max response: stronger effect = lower value
# How it was run: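 Environmental chemicals tested in qHTS format against parental HEK293 cells; 18 h treatment, 37 C; read-out ATP luminescence (CellTiter-Glo), 30 min RT development.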
# [21] = qHTS assay for cell viability of the p53RE-bla HCT-116 cell line (AID 743292; active = well fitted curve in the direction sought with a large enough effect; an effect the other way counts as inactive or inconclusive; also: % is scaled to controls: 0 for no effect and ±100 for the full control effect; nearly all actives have a fitted effect of over 55% in size)
# How it was run: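 Readout: CellTiter-Glo luminescence after 30 min RT. Treatment: compounds in DMSO, 16 h, 37 C. Cells: CellSensor p53RE-bla HCT-116, 4,000/well, preincubated 5 h.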
# [22] = biological target: Nuclear receptor subfamily 1 group I member 2 (Rattus norvegicus) (UniProt Q9R1A7); assay: qHTS assay for small molecule activators of the rat pregnane X receptor (rPXR) signaling pathway (AID 651751; call rule not given here; also: 0% is about no effect); conditions: rPXR reporter cells, luciferase (One-Glo), 24 h
# [23] = biological target: Peroxisome proliferator-activated receptor delta (Homo sapiens) (UniProt Q03181); assay: qHTS assay for small molecule agonists of peroxisome proliferator-activated receptor delta signaling (AID 588534);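 also: 0% = DMSO basal wells and 100% = positive control agonist at 10 µM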
# How it was run: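 Cells carrying a PPAR-delta beta-lactamase reporter were treated with compounds for 18 h at 37 °C in agonist mode. CCF4 fluorescence was read after 2 h; EC50 and efficacy from Hill fits.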
# [24] = qHTS assay for small molecule antagonists of peroxisome proliferator-activated receptor delta signaling (AID 588535; active = well fitted inhibition curve with a large enough effect in the signal ratio, with a control signal flat, not every such curve was filed as active; the % refers to the signal ratio;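 as to max response: cells co-treated with a PPAR-delta agonist as stimulator during compound exposure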); conditions: HEK293T PPARd-UAS-bla, beta-lactamase FRET ratio, 18 h; 460 nm channel
# How it was run: (§2)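 Antagonist-mode beta-lactamase reporter (GeneBLAzer PPAR-delta-UAS-bla) in HEK293T cells, 2% charcoal/dextran FBS, 4000 cells/well. Compound titrations, 18 h at 37 C; CCF4 ratio read, IC50 and efficacy from Hill fits.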
# [25] = biological target: Peroxisome proliferator-activated receptor delta (Homo sapiens) (UniProt Q03181); assay: as above
# How it was run: as §2
# [26] = qHTS assay for small molecule agonists of the antioxidant response element (ARE) signaling pathway (AID 651741; active = well fitted activation curve with a large enough effect in the signal ratio; the % refers to the signal ratio; also: % of control where 0% means no effect)
# How it was run: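 CellSensor ARE-bla HepG2 cells (2,000/well) carrying ARE-driven beta-lactamase, exposed 16 h at 37 C. LiveBLAzer B/G FRET substrate added for 2 h at room temperature; fluorescence intensity read.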
# [27] = qHTS assay for small molecule agonists of the antioxidant response element (ARE) signaling pathway measured by Nrf2-dependant transcriptional activity (AID 720636; active = well fitted curve in the direction sought with a large enough effect in the repeat runs; an effect the other way counts as inactive or inconclusive;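 also: HepG2 cells with an ARE-driven luciferase reporter; % of control where 0% means no effect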)
# How it was run: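 Reporter gene assay, HepG2 ARE-luc: 16 hr compound, 37 C, 5% CO2; read-out luciferase luminescence.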
# [28] = qHTS assay for small molecule activators of the human pregnane X receptor (PXR) signaling pathway (AID 720659; call rule not given here; also: 0% is about no effect)
# Chain of Glucocorticoid receptor (Homo sapiens) (P04150 whole entry, looked up): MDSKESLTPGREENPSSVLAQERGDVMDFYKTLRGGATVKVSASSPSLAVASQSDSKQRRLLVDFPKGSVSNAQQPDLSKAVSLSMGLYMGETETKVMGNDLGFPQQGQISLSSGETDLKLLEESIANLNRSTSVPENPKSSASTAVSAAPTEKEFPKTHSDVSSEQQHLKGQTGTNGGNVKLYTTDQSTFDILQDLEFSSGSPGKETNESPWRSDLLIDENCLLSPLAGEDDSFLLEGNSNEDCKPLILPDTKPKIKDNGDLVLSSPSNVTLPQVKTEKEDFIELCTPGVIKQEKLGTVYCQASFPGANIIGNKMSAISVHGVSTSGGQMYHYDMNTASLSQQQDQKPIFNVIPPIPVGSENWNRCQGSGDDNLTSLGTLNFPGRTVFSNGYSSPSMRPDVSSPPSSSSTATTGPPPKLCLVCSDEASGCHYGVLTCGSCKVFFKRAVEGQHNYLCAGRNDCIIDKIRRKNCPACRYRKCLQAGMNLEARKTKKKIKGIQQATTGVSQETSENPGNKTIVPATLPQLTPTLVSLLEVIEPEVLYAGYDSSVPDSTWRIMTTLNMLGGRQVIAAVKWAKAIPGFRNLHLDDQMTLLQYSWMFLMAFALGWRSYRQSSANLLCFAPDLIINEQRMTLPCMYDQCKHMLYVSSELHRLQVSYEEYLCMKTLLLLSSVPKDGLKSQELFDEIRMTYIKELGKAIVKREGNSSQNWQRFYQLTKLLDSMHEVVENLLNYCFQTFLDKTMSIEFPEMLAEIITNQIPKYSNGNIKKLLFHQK
# Chain of Retinoic acid receptor RXR-alpha (Homo sapiens) (P19793 whole entry, looked up): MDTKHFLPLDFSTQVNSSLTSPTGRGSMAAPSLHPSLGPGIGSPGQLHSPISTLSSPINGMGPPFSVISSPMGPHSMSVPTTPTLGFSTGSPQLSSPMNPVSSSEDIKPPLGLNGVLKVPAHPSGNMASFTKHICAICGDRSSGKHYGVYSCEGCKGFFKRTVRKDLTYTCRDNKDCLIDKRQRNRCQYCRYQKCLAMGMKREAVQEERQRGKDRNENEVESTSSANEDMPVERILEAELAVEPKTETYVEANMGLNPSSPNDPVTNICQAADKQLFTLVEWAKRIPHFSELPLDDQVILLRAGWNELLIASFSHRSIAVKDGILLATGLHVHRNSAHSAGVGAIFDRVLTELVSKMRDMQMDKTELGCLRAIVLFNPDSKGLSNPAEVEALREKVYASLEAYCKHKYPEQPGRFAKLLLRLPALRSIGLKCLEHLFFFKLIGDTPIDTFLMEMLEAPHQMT
# Chain of Peroxisome proliferator-activated receptor gamma (Homo sapiens) (P37231 whole entry, looked up): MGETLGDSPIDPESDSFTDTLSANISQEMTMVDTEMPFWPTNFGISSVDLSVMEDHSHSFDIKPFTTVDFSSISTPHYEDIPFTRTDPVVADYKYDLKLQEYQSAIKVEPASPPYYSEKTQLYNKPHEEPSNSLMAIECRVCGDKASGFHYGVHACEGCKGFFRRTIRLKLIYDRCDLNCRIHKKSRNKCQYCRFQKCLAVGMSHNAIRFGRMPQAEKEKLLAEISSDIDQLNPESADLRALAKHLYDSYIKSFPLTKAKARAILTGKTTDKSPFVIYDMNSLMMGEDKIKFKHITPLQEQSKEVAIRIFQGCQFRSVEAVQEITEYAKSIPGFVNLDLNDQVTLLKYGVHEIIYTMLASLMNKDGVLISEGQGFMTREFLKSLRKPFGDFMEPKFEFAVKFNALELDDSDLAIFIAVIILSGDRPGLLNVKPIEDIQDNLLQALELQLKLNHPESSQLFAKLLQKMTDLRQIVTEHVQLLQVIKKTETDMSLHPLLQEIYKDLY
# Chain of Thyroid hormone receptor beta (Homo sapiens) (P10828 whole entry, looked up): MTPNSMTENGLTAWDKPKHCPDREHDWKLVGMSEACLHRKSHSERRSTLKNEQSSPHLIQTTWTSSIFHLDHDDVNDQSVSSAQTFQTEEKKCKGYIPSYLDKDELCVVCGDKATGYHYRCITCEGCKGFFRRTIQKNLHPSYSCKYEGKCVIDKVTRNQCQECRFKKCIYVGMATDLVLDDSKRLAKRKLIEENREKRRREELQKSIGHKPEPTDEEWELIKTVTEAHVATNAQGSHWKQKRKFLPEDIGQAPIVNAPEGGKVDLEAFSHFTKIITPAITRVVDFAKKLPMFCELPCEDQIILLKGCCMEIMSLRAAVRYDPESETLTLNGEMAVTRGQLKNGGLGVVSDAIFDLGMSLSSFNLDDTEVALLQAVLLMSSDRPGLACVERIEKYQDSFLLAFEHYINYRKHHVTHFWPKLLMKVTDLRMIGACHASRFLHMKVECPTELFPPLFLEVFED
# Chain of Bile acid receptor (Homo sapiens) (Q96RI1 whole entry, looked up): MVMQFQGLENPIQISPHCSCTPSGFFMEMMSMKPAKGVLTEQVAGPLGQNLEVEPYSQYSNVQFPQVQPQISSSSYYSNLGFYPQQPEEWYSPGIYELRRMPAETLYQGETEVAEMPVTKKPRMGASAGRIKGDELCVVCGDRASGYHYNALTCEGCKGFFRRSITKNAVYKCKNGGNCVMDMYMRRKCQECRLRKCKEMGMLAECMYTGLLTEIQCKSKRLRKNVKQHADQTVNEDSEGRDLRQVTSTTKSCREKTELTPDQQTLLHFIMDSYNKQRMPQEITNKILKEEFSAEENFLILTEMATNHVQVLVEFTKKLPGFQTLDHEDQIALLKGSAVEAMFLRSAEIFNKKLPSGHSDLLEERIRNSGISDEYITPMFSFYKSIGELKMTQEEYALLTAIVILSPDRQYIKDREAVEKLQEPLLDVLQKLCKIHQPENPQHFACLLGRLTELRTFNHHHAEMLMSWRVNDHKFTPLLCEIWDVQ
# Chain of Vitamin D3 receptor (Homo sapiens) (P11473 whole entry, looked up): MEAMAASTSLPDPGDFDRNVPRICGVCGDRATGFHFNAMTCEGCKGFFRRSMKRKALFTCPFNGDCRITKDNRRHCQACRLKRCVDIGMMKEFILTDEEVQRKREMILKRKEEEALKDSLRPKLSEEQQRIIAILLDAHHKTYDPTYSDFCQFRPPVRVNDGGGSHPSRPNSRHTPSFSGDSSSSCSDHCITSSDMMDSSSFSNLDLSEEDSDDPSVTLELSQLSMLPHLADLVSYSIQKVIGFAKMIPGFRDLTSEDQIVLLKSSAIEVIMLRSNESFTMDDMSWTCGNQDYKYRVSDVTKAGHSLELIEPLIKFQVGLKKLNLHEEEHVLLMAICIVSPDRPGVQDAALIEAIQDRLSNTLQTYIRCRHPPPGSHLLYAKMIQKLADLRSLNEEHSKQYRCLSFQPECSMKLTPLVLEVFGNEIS
# Chain of Peroxisome proliferator-activated receptor alpha (Homo sapiens) (Q07869 whole entry, looked up, the tested form may be a part): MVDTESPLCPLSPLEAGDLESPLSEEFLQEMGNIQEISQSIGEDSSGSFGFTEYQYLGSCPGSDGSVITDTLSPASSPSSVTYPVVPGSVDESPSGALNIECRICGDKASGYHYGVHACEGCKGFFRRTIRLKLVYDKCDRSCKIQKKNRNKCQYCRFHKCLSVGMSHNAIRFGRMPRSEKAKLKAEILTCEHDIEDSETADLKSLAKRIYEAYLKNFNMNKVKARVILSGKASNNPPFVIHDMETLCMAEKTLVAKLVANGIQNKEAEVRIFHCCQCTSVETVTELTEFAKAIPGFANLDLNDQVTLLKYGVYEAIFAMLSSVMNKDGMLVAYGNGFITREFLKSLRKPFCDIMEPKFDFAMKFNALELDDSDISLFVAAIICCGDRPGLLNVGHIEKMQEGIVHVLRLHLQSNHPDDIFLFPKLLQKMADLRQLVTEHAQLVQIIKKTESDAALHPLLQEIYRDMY
# Chain of Peroxisome proliferator-activated receptor delta (Homo sapiens) (Q03181 whole entry, looked up): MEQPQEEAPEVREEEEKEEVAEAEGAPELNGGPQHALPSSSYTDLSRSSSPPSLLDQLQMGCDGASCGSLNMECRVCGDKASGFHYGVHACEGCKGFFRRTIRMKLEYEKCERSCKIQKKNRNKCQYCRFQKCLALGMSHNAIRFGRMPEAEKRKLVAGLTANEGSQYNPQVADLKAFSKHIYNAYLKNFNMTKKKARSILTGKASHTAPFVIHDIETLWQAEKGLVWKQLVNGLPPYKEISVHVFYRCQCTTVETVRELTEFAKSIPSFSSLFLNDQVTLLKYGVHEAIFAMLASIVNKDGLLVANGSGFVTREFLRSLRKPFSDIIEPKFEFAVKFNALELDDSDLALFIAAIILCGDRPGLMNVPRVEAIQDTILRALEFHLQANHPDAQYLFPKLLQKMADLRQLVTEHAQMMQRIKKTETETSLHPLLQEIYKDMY
# Chain of Nuclear receptor subfamily 1 group I member 2 (Rattus norvegicus) (Q9R1A7 whole entry, looked up): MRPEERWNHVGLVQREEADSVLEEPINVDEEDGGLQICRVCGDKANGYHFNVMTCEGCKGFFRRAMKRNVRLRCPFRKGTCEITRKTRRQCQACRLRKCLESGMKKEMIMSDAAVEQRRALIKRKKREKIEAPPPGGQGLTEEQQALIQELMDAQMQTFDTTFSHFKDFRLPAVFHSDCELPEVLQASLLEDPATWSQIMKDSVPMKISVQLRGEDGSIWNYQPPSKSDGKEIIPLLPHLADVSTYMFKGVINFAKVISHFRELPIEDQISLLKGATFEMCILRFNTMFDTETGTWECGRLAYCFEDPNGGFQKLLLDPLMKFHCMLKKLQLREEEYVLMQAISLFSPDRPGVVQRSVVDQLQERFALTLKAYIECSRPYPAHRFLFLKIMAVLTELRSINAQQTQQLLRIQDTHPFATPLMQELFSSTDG
smiles,measurement,setting,value
CCN(CC)C(=O)SCc1ccc(Cl)cc1,Potency,[1],inactive
same,activation,[2],5.41% (inactive)
same,activation,[3],-4.08% (inactive)
same,Potency,[4],inactive
same,Potency,[5],inactive
same,Potency,[6],inactive
same,Potency,[7],inactive
same,outcome,[8],inactive
same,max response,[9],0.303%
same,Potency,[10],inactive
same,Potency,[11],inactive
same,max response,[12],-13.2%
same,max response,[13],-31.3% (inactive)
same,activity change % (negative = inhibition),[14],12% (inactive)
same,activation,[15],1.13% (inactive)
same,activation,[16],-0.511% (inactive)
same,activation,[17],2.07% (inactive)
same,max response,[18],-1.35% (inactive)
same,max response,[19],-5.19% (inactive)
same,max response,[20],-14.7% (inactive)
same,Potency,[21],inactive
same,max response,[22],1.53% (inactive)
CCNc1nc(NC(C)C)nc(OC)n1,Potency,[1],inactive
same,activation,[2],-2.29% (inactive)
same,activation,[3],-1.69% (inactive)
same,outcome,[23],inactive
same,max response,[24],24.4%
same,Potency,[25],inactive
same,Potency,[5],inactive
same,Potency,[7],inactive
same,outcome,[8],inactive
same,max response,[9],-5.81%
same,Potency,[10],inactive
same,Potency,[11],inactive
same,max response,[12],-8.69%
same,max response,[13],2.56% (inactive)
same,Potency,[26],inactive
same,activation,[15],-0.985% (inactive)
same,activation,[16],-1.42% (inactive)
same,activation,[17],0.686% (inactive)
same,max response,[18],-1.03% (inactive)
same,Potency,[27],inactive
same,max response,[19],6.46% (inactive)
same,max response,[20],0.985% (inactive)
same,Potency,[21],inactive
same,max response,[22],0.846% (inactive)
same,outcome,[28],inactive

# Reference: PubChem BioAssay (NCATS)
